Sfp inh: blocks B. subtilis Sfp PPTase activity; Potency, µM, hits mostly inhibitors; Q9F4F7; 310,000 compounds, 3.5% hits; Biochemical Sfp PPTase activity, qHTS;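 also: the enzyme is Sfp with the accession as filed and its product quenches rhodamine fluorescence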
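After 15 min at room temperature with compound, 15 nM Sfp received 5 uM rhodamine-CoA plus 12.5 uM BHQ-2-ybbR (50 mM Hepes pH 7.6, 10 mM MgCl2). Rate came from the fluorescence difference over 30 min, ex 525/em 598 nm.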
JMJD2A Tudor: inhibitors of human JMJD2A Tudor domain | O75164 | AlphaScreen JMJD2A-Tudor / H3K4me3 peptide binding | Potency, µM (titrated, usually from 114 µM), hits mostly inhibitors | 390,000 compounds, 4.4% hits | AID 504339; also: nearly all actives have a fitted effect of over 50% in size
G9a block: blocks human histone lysine methyltransferase G9a; Potency, µM (highest dose often 102 µM), usual class: inhibitors; 350,000 compounds, 8.8% hits; G9a H3K9 monomethylation, AlphaScreen, 2 h; Q96KQ7; also: nearly all actives have a fitted effect of over 75% in size
Target sequence (Q96KQ7 913-1193 limits assumed): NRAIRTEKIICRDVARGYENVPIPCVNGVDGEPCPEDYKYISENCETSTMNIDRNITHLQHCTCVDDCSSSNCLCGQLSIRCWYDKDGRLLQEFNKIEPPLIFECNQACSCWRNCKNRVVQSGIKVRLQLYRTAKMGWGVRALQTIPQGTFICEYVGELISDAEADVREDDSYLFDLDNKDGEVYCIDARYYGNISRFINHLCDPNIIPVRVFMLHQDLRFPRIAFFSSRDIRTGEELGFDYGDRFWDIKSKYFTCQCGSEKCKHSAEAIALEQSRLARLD
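AlphaScreen detection with an anti-monomethyl H3K9 antibody quantified product after a 2 h room-temperature reaction containing 500 nM biotinylated H3K9 peptide, 20 µM SAM and 20 nM enzyme, which had been preincubated 15 min with compound.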
BAZ2B block: BAZ2B (human) inhibition; AID 504333; 360,000 compounds, 4.4% hits; AlphaScreen BAZ2B-H3K14Ac peptide displacement; Potency, µM (doses to about 114 µM), most hits filed as inhibitors; also: nearly all actives have a fitted effect of over 60% in size
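AlphaScreen displacement of biotin-H3(5-23)K14Ac peptide (50 nM final) from BAZ2B (50 nM final) in PBS pH 7.4, 0.01% Tween-20; complex preformed 30 min RT, then compounds (top 110 uM) 30 min RT, beads 20 min dark.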
HP1b binding inh: blocks HP1-beta chromodomain binding to methylated histone tails; P83916; AlphaScreen HP1-beta / biotin-H3K9me3 peptide binding; Potency, µM (highest dose often 114 µM), hits mostly inhibitors; 390,000 compounds, 0.56% hits; AID 540317; also: nearly all actives have a fitted effect of over 70% in size
Target sequence (P83916 whole entry, looked up): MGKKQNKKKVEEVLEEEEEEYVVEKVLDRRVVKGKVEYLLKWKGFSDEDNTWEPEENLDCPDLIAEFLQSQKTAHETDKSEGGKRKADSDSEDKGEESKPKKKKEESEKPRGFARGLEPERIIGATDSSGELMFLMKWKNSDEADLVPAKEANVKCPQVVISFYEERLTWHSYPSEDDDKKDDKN
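Compound inhibition of the preformed complex between 50 nM HP1-beta and 50 nM biotinylated H3K9me3 peptide was read by AlphaScreen. Buffer was PBS pH 7.4 with 0.01% Tween-20. Incubations ran 30 min at room temperature, with 10 ug/mL donor/acceptor beads.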
Large screens that a line does not name were inactive; ! = not confirmed by another sample. An excerpt weighted towards active compounds, which were near 12% of everything screened. Calls follow the shape of the dose curve; as a rule, active = well fitted curve in the direction sought with a large enough effect; inconclusive = small, poorly fitted or top-dose-only effect, or another doubt; inactive = no such curve, though single readings can be large; an effect the other way counts as inactive or inconclusive.

COc1ccc(NC(=O)N2CC[C@@]3(CCCN(S(C)(=O)=O)C3)C2)cc1	none (no result: JMJD2A Tudor, BAZ2B block, HP1b binding inh)
CCn1nc(NC(=O)Cc2ccc(OC)cc2)c2cc3cccc(C)c3nc21	none
Cc1nnc(N/N=C/c2ccccc2F)n1N	none
Cc1ccc(C)c(CN2CCCNC2=O)c1	Sfp inh 50.1µM, G9a block 44.7µM, BAZ2B block inconclusive
COC(=O)CSc1nnc(CNc2ccc(Cl)cc2)n1Cc1ccccc1	G9a block 56µM, BAZ2B block inconclusive
C/C(=N\NS(=O)(=O)c1ccc(Cl)c([N+](=O)[O-])c1)c1ccc(C)o1	JMJD2A Tudor inconclusive, BAZ2B block 79.4µM
CCOc1cccc(=O)c2c(C)n(-c3ccc(C(=O)O)cc3)c(C)c12	Sfp inh 28.2µM, JMJD2A Tudor inconclusive, BAZ2B block 50.1µM, HP1b binding inh inconclusive (no result: G9a block)
CCOC(=O)c1nc(Nc2cccc(C)c2)c2ccccc2n1	JMJD2A Tudor 50µM!
Cc1ccc(-c2nn(-c3ccccc3)cc2C2CC(c3cccs3)=NN2C(=O)CCCC(=O)O)cc1 (stereo unspecified)	JMJD2A Tudor 71µM, G9a block inconclusive, BAZ2B block 79µM
CC(C)=CCC/C(C)=C/CO/N=C1/[C@H]2O[C@@H]2[C@@H](O)[C@H]2[C@H]1CCn1c(=O)n(-c3ccccc3)c(=O)n12	none (no result: JMJD2A Tudor, G9a block, BAZ2B block, HP1b binding inh)
COc1ccc(C(CNC(=O)c2cccc(S(=O)(=O)N(C)c3ccccc3)c2)N2CCCC2)cc1 (stereo unspecified)	none (no result: Sfp inh)
CCOC(=O)c1cc(-c2ccccc2)sc1NC(=O)C(C)C	HP1b binding inh inconclusive
COc1cc(C2/C(=C(\O)c3ccc4c(c3)CC(C)O4)C(=O)C(=O)N2CCN2CCOCC2)cc(OC)c1OC (stereo unspecified)	JMJD2A Tudor inconclusive, G9a block 71µM
CC(/C=N/N1CCN(Cc2ccccc2)CC1)=C\c1ccccc1	JMJD2A Tudor 45µM, G9a block 28µM, BAZ2B block 50µM, HP1b binding inh inconclusive
N#CCCn1c(=O)c(-c2cccs2)nc2cnc(Oc3cccc(Cl)c3)nc21	none (no result: JMJD2A Tudor, BAZ2B block, HP1b binding inh)
COc1ccc2nc(SCC(=O)Nc3cc(OC)c(OC)cc3C(=O)O)c(C)cc2c1	Sfp inh 79µM, JMJD2A Tudor inconclusive, G9a block 56µM
Cc1ccc(-n2ncc(C(=O)NCCCN3CCN(C)CC3)c2C2CCN(C(=O)OC(C)(C)C)CC2)cc1	none (no result: Sfp inh)
O=C(CSc1nc2ccccc2c(=O)n1CCC(=O)N1CCN(c2ccccc2)CC1)NCC1CCCO1 (stereo unspecified)	JMJD2A Tudor 56.2µM
Cc1ccc2nc(NNC(=O)c3ccc4c(c3)OCCO4)sc2c1	Sfp inh inconclusive, JMJD2A Tudor inconclusive, G9a block 11µM, BAZ2B block inconclusive
COc1ccc(CN(Cc2ccc(C(=O)O)cc2)C(=S)Nc2ccc(C)cc2)cc1OC	none
COc1ccc(C2OC34CCCCC3C(C#N)(C#N)C2(C#N)C(=N)O4)cc1 (stereo unspecified)	G9a block 50µM
O=[N+]([O-])c1cccc(NC(=S)NCc2ccncc2)c1	Sfp inh 13µM, G9a block 35µM
Cc1cccc(NC(=S)N(CCCN2CCCC2)Cc2cccn2Cc2ccc(Cl)cc2)c1	JMJD2A Tudor inconclusive, G9a block 44.7µM, BAZ2B block inconclusive
CS(=O)(=O)c1ccc(C(=O)OC2CCOC2=O)cc1[N+](=O)[O-] (stereo unspecified)	G9a block 50.1µM
Cc1cc(C(=O)OCC(=O)NC2(C#N)CCCCC2)c(C)o1	none (no result: Sfp inh)
Cc1cc2nc(-c3ccc(NC(=O)c4ccc(OCC(C)C)cc4)cc3)oc2cc1C	none (no result: Sfp inh)
Cc1ccccc1-n1cc[nH]c1=S	JMJD2A Tudor 10µM, G9a block 12.6µM
COc1ccc(N2CCN(CC(O)COCCOc3ccc(Br)cc3)CC2)cc1 (stereo unspecified)	G9a block 10µM, BAZ2B block 44.7µM
Cc1ccc2ccc(S(=O)(=O)NCc3ccco3)cc2c1	G9a block 35.5µM
CC(CCc1ccco1)NC(=O)Nc1cccc(F)c1 (stereo unspecified)	G9a block 50µM
CC(=O)Nc1ccc(S(=O)(=O)Nc2ccc(N3CCOCC3)cc2)cc1	none
O=C(Nc1cc(F)ccc1F)C1COc2ccccc2C1 (stereo unspecified)	none (no result: Sfp inh)
COc1ccccc1Nc1nc(C)c(C(=O)Nc2ccccc2)s1	G9a block 50µM
O/C=c1\ccc2cccc3nc(C(F)(F)F)nc1c23	JMJD2A Tudor 89.1µM, BAZ2B block inconclusive
Cc1ccc(C)c(NC(=O)Cn2ccn(-c3ccc4c(c3)OCO4)c(=O)c2=O)c1	none (no result: Sfp inh)
CCc1cc(=O)oc2cc(C)cc(OCC(=O)N3CCC(C(=O)O)CC3)c12	none (no result: G9a block)
Cc1cc(C2=NNC(=Nc3ccc(S(=O)(=O)N4CCOCC4)cc3)SC2)c(C)n1C	Sfp inh 12.6µM, JMJD2A Tudor inconclusive, G9a block 31.6µM
COC(=O)c1[nH]c2ccc(C)cc2c1NC(=O)CN1CCc2cc(OC)c(OC)cc2C1	G9a block 50.1µM, BAZ2B block inconclusive
Cc1ccc(C(=O)Cn2c(=N)n(CCN3CCOCC3)c3ccccc32)cc1	none (no result: Sfp inh)
CN(C)Cc1cc(C(C)(C)C)c(O)c(C(C)(C)C)c1	G9a block 50µM
O=C(Cc1cccc(NC(=O)C2CCCN(C(=O)C3CC3)C2)c1)Nc1cccc(C(=O)N2CCOCC2)c1 (stereo unspecified)	none (no result: Sfp inh, G9a block, BAZ2B block)
COc1nccnc1NS(=O)(=O)c1ccc(NC(=S)NC(=O)c2ccccc2F)cc1	JMJD2A Tudor inconclusive, G9a block inconclusive, BAZ2B block inconclusive, HP1b binding inh inconclusive
CN(C)CCCn1c(=S)[nH]c2sc3c(c2c1=O)CCCC3	Sfp inh 79.4µM, JMJD2A Tudor 22.4µM, G9a block 7.94µM, BAZ2B block inconclusive, HP1b binding inh inconclusive
N#Cc1c(SCC(=O)Nc2ccc(Cl)cc2Cl)sc2c(O)cc(=O)[nH]c12	G9a block inconclusive
CC[C@H](C)[C@@H](NC(=O)O[C@H]1C(=O)c2cc(OC)ccc2O[C@@H]1c1ccc(OC)c(Br)c1)C(=O)OC	none (no result: JMJD2A Tudor, G9a block, BAZ2B block, HP1b binding inh)
NS(=O)(=O)c1ccc(Nc2nc(-c3ccc4ccccc4c3)cs2)cc1	JMJD2A Tudor inconclusive, G9a block 35µM
Cc1csc2nc(COC(=O)c3ccc(NC(=O)c4ccccc4Br)cc3)cc(=O)n12	none (no result: Sfp inh)
COc1ccccc1COCC(O)CNCC1(N2CCCCC2)CCCCC1 (stereo unspecified)	JMJD2A Tudor 1.8µM, G9a block 4.5µM, BAZ2B block inconclusive, HP1b binding inh inconclusive
COc1ccc(Oc2ncc3nc(-c4cccc(C#N)c4)c(=O)n(Cc4cccc(OC)c4)c3n2)cc1	none (no result: JMJD2A Tudor, BAZ2B block, HP1b binding inh)
COc1ccc(NC(=O)c2oc3ccccc3c2NC(=O)c2ccco2)c(OC)c1	Sfp inh 25µM
COc1cc(C2Nc3ccccc3C(=O)N2Cc2ccco2)ccc1O (stereo unspecified)	none (no result: Sfp inh, G9a block, BAZ2B block)
COC(=O)c1c(N)n(-c2ccc(OC)c(OC)c2)c2nc3ccccc3nc12	none (no result: Sfp inh)
O=S1(=O)CCN(Cc2cccc(C(F)(F)F)c2)CC1	none
N#Cc1ccc(CN2CC3(CCN(C(=O)c4cnccn4)CC3)C2)cc1	none (no result: JMJD2A Tudor, BAZ2B block, HP1b binding inh)
O=[N+]([O-])c1cc(/C=N\Nc2nc(-c3ccccc3)cs2)ccc1O	Sfp inh 50µM, JMJD2A Tudor inconclusive, G9a block 11µM, BAZ2B block 13µM, HP1b binding inh inconclusive
COc1ccccc1S(=O)(=O)Cc1ccc(C(=O)N2CCN(c3cc(Cl)ccc3C)CC2)o1	none (no result: Sfp inh)
CCOc1ccc(C(=O)Nc2ccc(-c3nc4ccccc4[nH]3)cc2)cc1[N+](=O)[O-]	JMJD2A Tudor 79µM

Screening results from PubChem.
